Experimental data from PubChem BioAssay.
Active and inactive are the calls of the source.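 Rule for the calls, unless noted: active = visually confirmed hit in the image check and inhibition above 20%; inconclusive = visually confirmed hit but inhibition not above 20%; inactive = no visual hit in the image check.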

Tests used:
[1] = inhibitors of TNFa-induced NFkB p65 translocation, primary screen, imaging, HUVEC, MLSMR starter and 10KST1 sets (AID 438;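 active = inhibition above 20% together with a positive visual image hit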;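 note: compound added about 3h40 before a 20 min TNFalpha stimulation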;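 for inhibition: signal is the nuclear over cytoplasmic p65 intensity ratio per well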); details: HUVEC TNFa-induced p65 nuclear translocation; cell count: measured here: nuclei count (cytotoxicity indicator), at 2.08 µM; inhibition: at 2 µM, stronger effect = higher value, 0% TNFa-plus-vehicle, 100% no-TNFa wells
[2] = reduction of polyQ htt aggregates in cells – imaging, exon1htt(103Q)mCFP cells, high-content imaging, primary screen (AID 483;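 active = visual image review flags a hit and inhibition of aggregation exceeds 20%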;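 note: compound exposure lasted 3 days before fixation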;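 for nuclei count: percent of the per-plate median nuclei count of sample wells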); details: exon1htt(103Q)mCFP cell line, aggregate imaging, at 2 µM; inhibition of aggregation: stronger effect = higher value; nuclei count: measured here: cell count, toxicity
[3] = endothelial E-selectin expression blockers – imaging, HUVEC, immunofluorescence, MLSMR starter and 10KST1 sets, primary screen (AID 487); details: HUVEC TNFalpha-induced E-selectin immunofluorescence imaging, at 2 µM; inhibition: stronger effect = higher value; nuclei count: measured here: cell number, toxicity;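 for inhibition: signal is fraction of cell area covered by stained E-selectin grains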;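 for nuclei count: 100% = median nuclei count of all wells on the same plate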
[4] = molecular target: Voltage-gated potassium channel subunit beta-2 (Rattus norvegicus) (UniProt P62483); assay: inhibitors of rat Kvbeta2 reductase activity – biochemical, NADPH fluorescence, primary screen (AID 622;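 active = fluorescence slope higher than the sample average by over 3 SD, cut at about -0.22 in these data, passing the limit was not always enough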;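 note: slope of raw intensity against log time taken from 70 to 1610 s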); details: recombinant KvBeta, 4-cyanobenzaldehyde reduction, at 10 µM, stronger effect = higher value
Voltage-gated potassium channel subunit beta-2 (Rattus norvegicus), sequence (P62483 whole entry, looked up): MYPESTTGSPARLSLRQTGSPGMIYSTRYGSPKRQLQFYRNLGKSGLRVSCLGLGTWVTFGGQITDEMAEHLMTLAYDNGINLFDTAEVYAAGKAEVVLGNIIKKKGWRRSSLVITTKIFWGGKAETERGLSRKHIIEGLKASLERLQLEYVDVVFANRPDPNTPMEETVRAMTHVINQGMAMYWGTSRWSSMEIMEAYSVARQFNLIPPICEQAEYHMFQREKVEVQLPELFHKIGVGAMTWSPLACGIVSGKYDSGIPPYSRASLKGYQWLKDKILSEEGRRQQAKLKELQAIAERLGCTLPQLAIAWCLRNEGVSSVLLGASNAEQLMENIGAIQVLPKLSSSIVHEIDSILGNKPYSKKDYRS

[5] = molecular target: Voltage-gated potassium channel subunit beta-2 (Rattus norvegicus) (UniProt P62483); assay: enhancers of rat Kvbeta2 NADPH turnover – biochemical, NADPH fluorescence, primary screen (AID 623;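 active = NADPH fluorescence slope more negative than the mean of all samples by about 3 SD, 99.7% confidence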;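 note: fluorescence intensity change per second fitted from 20 to 320 s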); details: Recombinant KvBeta, NADPH fluorescence decrease slope, 10 min; at 10 µM; stronger effect = lower value
[6] = molecular target: Alpha-2C adrenergic receptor (Homo sapiens) (UniProt P18825); assay: compounds altering alpha2C-coupled GIRK flux – cell-based, HEK293 alpha2C/GIRK1/2, thallium flux, primary screen (AID 624;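 active = fluorescence slope after compound addition differing from the mean of all screened samples at 99.7% confidence, in either direction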;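 note: slope of fluorescence ratio to pre-addition baseline per second over 15 to 24 s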); details: thallium flux BTC fluorescence, at 10 µM, actives lie on both sides
Alpha-2C adrenergic receptor (Homo sapiens), sequence (P18825 whole entry, looked up): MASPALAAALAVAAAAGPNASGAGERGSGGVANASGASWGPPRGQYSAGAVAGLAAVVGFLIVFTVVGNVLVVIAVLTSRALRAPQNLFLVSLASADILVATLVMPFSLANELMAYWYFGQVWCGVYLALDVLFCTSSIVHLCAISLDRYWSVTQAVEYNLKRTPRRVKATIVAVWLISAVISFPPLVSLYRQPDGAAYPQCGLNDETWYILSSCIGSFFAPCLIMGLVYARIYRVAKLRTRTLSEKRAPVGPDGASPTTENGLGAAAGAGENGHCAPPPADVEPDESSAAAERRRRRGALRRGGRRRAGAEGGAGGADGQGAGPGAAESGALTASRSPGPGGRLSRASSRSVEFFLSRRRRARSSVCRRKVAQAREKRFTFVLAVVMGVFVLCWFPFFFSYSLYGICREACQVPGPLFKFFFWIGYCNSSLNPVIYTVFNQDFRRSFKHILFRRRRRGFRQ

[7] = blockers of RIG-like receptor reporter activation – cell-based, Sendai virus stimulus, luciferase, 10K MLSCN set, TLR/RLR signaling modifier project, primary screen (AID 602276;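 active = inhibition at or above 50% at 10 µM; inactive = inhibition below 50%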;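 note: firefly luciferase from ISG56 promoter only with Renilla not read in this screen; 0% = Sendai virus plus DMSO and 100% = medium plus DMSO without virus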); details: HEK293 RL24 IRF3 luciferase reporter, at 10 µM, stronger effect = higher value
[8] = TLR3 IRF3 reporter activation blockers – cell-based, poly I:C stimulus, luciferase, 10K MLSCN set, primary screen (AID 602277;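 active = inhibition of the reporter signal at or above 50%; inactive = inhibition below 50%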); details: HEK293-TLR3 RL24 IRF3 luciferase reporter, at 10 µM, stronger effect = higher value

Row | Compound | cell count [1] | inhibition [1] | inhibition of aggregation [2] | nuclei count [2] | inhibition [3] | nuclei count [3] | fluorescence slope [4] | NADPH fluorescence slope [5] | slope [6] | inhibition [7] | inhibition [8]
1 | O=C(CCc1nc2ccccc2[nH]1)Nc1ccc2c(c1)OCO2 | 310 | -9.6% (inactive) | 23.8% (inactive) | 111% | -68.2% (inactive) | 111% | -0.347 (inactive) | 1.4e-05 (inactive) | 0.00426 (inactive) | -10.7% (inactive) | -26.2% (inactive)
2 | CCOc1ccc(NS(=O)(=O)c2ccc(OCC(=O)N3CCCC3)cc2)cc1 | 422 | -15.4% (inactive) | 43.4% (active) | 98.7% | -56.1% (inactive) | 169% | -0.465 (inactive) | -4.2e-05 (inactive) | 0.00531 (inactive) | 8.25% (inactive) | 13.9% (inactive)
3 | CC1=C(C(=O)NC2CCC(C)CC2)C2(CCC(C)CC2)OC1=O (centres undefined) | 640 | 17.2% (inactive) | -14.7% (inactive) | 99.8% | 5.3% (inactive) | 126% | -0.486 (inactive) | 7.7e-06 (inactive) | 0.00549 (inactive) | 10.7% (inactive) | 15.1% (inactive)
4 | COc1cccc2cc(C(=O)N3CCN(c4ccc(C)cc4C)CC3)c(=O)oc12 | 800 | -3.4% (inactive) | -43.1% (inactive) | 116% | -30.2% (inactive) | 110% | -0.565 (inactive) | -1.5e-05 (inactive) | 0.00579 (inactive) | -9.04% (inactive) | 5.89% (inactive)
5 | O=C(O)c1cccc(S(=O)(=O)N2CCOCC2)c1 | 378 | -0.6% (inactive) | 12.5% (inactive) | 95.2% | 20.2% (inactive) | 99.4% | -0.472 (inactive) | -0.000388 (inactive) | 0.00562 (inactive) | -16% (inactive) | -15.1% (inactive)
6 | Nn1c(SCC(=O)NC2CCCCC2)nnc1C1CC1 | 433 | -28.7% (inactive) | 7.4% (inactive) | 95.6% | -36.9% (inactive) | 117% | -0.466 (inactive) | 4.6e-05 (inactive) | 0.00622 (inactive) | 4.49% (inactive) | 16.1% (inactive)
7 | Cc1ccc(NC(=O)CN(C)S(=O)(=O)c2cccc3nsnc23)cc1Cl | 711 | -16.4% (inactive) | 7.2% (inactive) | 105% | -20.4% (inactive) | 115% | -0.333 (inactive) | -4.1e-05 (inactive) | 0.00467 (inactive) | -17.3% (inactive) | 100% (active)
8 | N#CCCNCC1(c2ccccc2)CCCC1 | 567 | -9.1% (inactive) | -10.6% (inactive) | 108% | 1.8% (inactive) | 104% | -0.576 (inactive) | -4.5e-05 (inactive) | 0.00572 (inactive) | 2.93% (inactive) | 9.79% (inactive)
9 | CCOC(=O)Nc1cc(OC)c(OC)cc1Cc1nccc2cc(OC)c(OC)cc12 | 444 | -1.8% (inactive) | -1.2% (inactive) | 111% | -20.1% (inactive) | 173% | -0.532 (inactive) | 4.5e-06 (inactive) | 0.00447 (inactive) | -7.98% (inactive) | 5.89% (inactive)
10 | CCSc1nnc(NC(=O)C2CCCN(S(=O)(=O)c3cnc[nH]3)C2)s1 (centres undefined) | 577 | -0.5% (inactive) | 10% (inactive) | 101% | -101% (inactive) | 125% | -0.537 (inactive) | -2.1e-05 (inactive) | 0.00708 (inactive) | 9.63% (inactive) | 21.5% (inactive)
11 | O=C(NCC(=O)N(c1ccc2c(c1)OCCO2)C(C(=O)NC1CCCC1)c1ccco1)c1ccco1 (centres undefined) | 245 | 17.9% (inactive) | -23.9% (inactive) | 83.9% | 20.3% (inactive) | 95.6% | -0.409 (inactive) | 3.7e-05 (inactive) | 0.00578 (inactive) | -2.48% (inactive) | -2.78% (inactive)
12 | C=Cn1nc(C)c2ccccc2c1=O | 655 | -2.6% (inactive) | 16.4% (inactive) | 114% | -27.2% (inactive) | 137% | -0.344 (inactive) | -2.7e-05 (inactive) | 0.00755 (inactive) | 3.73% (inactive) | 1.18% (inactive)
13 | COCCCN1C(=O)C(=O)/C(=C(/O)c2ccc(OCC(C)C)cc2C)C1c1cccnc1 (centres undefined) | 299 | -2.4% (inactive) | -8.7% (inactive) | 109% | -28.7% (inactive) | 110% | -0.463 (inactive) | 5.8e-06 (inactive) | 0.00417 (inactive) | 7.86% (inactive) | 23.2% (inactive)
14 | COc1ccc(C2C(C(=O)c3sc(C)nc3C)=C(O)C(=O)N2CCN(C)C)cc1OC (centres undefined) | 539 | 13.4% (inactive) | -5.5% (inactive) | 96.8% | 10.8% (inactive) | 103% | -0.6 (inactive) | -7.9e-05 (inactive) | 0.0037 (inactive) | -1.16% (inactive) | 4.66% (inactive)
